Potency data for 35 compounds are collected here from PubChem BioAssay (NCATS).

Records with an inconclusive call do not appear. Entries that show only a call come without a potency. Calls of active or inactive are those of the source. Calls follow the shape of the dose curve; as a rule, active = well fitted inhibition curve with a large enough effect; inconclusive = small, poorly fitted or top-dose-only effect; inactive = no such curve, though single readings can be large or run the other way.
Potency is read from the fitted curve at half-maximal effect.

The subject of this assay is Zika virus NS2B-NS3 protease (unlinked complex). Briefly: Primary screen GU Rhodamine qHTS for Zika virus inhibitors: Unlinked NS2B-NS3 protease assay (AID 1347159). Also: nearly all actives have a fitted effect of over 60% in size. The note with it: Recombinant ZIKV NS2B-NS3 protease, Rhodamine110 substrate fluorescence; series mostly up to 107 µM. The method in brief: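 In dose–response format, inhibition of unlinked protease (25 nM) was measured with 1.5 microM bis-peptide Rhodamine110 substrate. Aprotinin served as the intraplate control.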
`Cc1cc(-c2cc(OC(=O)c3ccccc3)ccc2Cl)cc2nnc(Nc3ccc(OCCN4CCCC4)cc3)nc12`: the Potency entry is “inactive”.

For `COC1CC(=O)C23C(=O)NC(Cc4c[nH]c5ccccc45)C2C(C)C2(C)OC2C3/C=C/CC(C)CC1O` (stereo not given), the Potency result was “inactive”.

Consider `COc1ccc2[nH]c(=O)c3c(c2c1)OC(C)(C)C=C3`, for which the Potency entry was “inactive”.

As to `CO[C@H]1C[C@@H]2CC[C@@H](C)[C@@](O)(O2)C(=O)C(=O)N2CCCC[C@H]2C(=O)O[C@H]([C@@H](C)C[C@@H]2CC[C@@H](O)[C@H](OC)C2)CC(=O)[C@H](C)/C=C(\C)[C@@H](O)[C@@H](OC)C(=O)[C@H](C)C[C@H](C)/C=C/C=C/C=C/1C`, the Potency entry was “inactive”.

For the compound `CC1OC(=O)C[C@@H]2C(C(=O)O)=CO[C@@H](O[C@H]3O[C@H](CO)[C@@H](O)[C@H](O)[C@H]3O)[C@H]12` (stereo not given in full), the Potency result was “inactive”.

As to `O=C(c1ccc(F)cc1)N1CCCC(c2nc(-c3ccc(F)cc3)no2)C1` (stereo not given), the Potency entry is “inactive”.

For the compound `CC1(CO)CC(O)[C@]2(C(=O)O)CCC34CC3(C=CC3[C@]5(C)C(CC[C@]34C)C(C)(CO)[C@@H](O)[C@H](O)[C@@H]5O)C2C1` (stereo not given in full), the Potency result was “inactive”.

In the case of `Fc1ccc(-c2nc(C3CCNCC3)sc2-c2ccnc(NC3CC3)n2)cc1`, the Potency entry is “inactive”.

Consider `Cc1cccc(-c2[nH]ncc2-c2ccnc3ccccc23)n1`, for which the Potency result was “inactive”.

In the case of `Cn1ncc(Cl)c1-c1cc(C(=O)N[C@H](CN)Cc2cccc(F)c2)sc1Cl`, the Potency result was “inactive”.

On to `Cn1cc(-c2ccc(F)c(C(F)(F)F)c2)nc1C1CCN(c2ncnc3[nH]ncc23)CC1`, for which the Potency result is “inactive”.

Consider `CCCCC1CCC(c2nc(-c3ccncc3)no2)CC1` (stereo not given), for which the Potency result is “inactive”.

Take `Cc1ccc(NC(=O)N2CCN(c3nc(N)nc4sc(-c5cccnc5)nc34)CC2)cc1`: the Potency result was “inactive”.

For the compound `C=C1CC2OC(=O)C(=C)C2C(OC(=O)/C(C)=C\C)CC2(C)OC1=CC2=O` (stereo not given), the Potency result is “inactive”.

In the case of `Cc1cc(-c2nc3cc(F)ccc3s2)ccc1NC(=O)[C@@H](N)CCCCN`, the Potency entry was “inactive”.

`C=C1[C@H]2CC[C@H](C(=O)O)[C@@]23CC[C@H](C3)C1(C)C`: the Potency entry is “inactive”.

Turning to `CC(=O)O[C@H]1CC2C(COC(=O)CC(C)C)=CO[C@@H](OC(=O)CC(C)C)C2[C@]12CO2` (stereo not given in full), the Potency entry was “inactive”.

Consider `Cc1ccc(-c2ncccn2)c(C(=O)N2C[C@H](COc3ccc(F)cn3)CC[C@H]2C)c1`, for which the Potency entry was “inactive”.

On to `CC(=O)O[C@H]1C[C@@](O)(C(C)C)[C@@H]2[C@@H](OC(=O)c3ccc(O)cc3)CC(C)=CC[C@@]12C`, for which the Potency result was “inactive”.

In the case of `O=C(CSc1nc2ccccc2c(=O)n1-c1ccccc1)Nc1ccc2c(c1)CCC2`, the Potency result was “inactive”.

For the compound `C=C[C@@]12COC(=O)C(=C)[C@@H]1[C@@H](O)[C@H](C(=C)C(=O)OC)[C@@H](O)C2`, the Potency entry is “inactive”.

Regarding `C=C1C(=O)O[C@@H]2C[C@H](C)[C@@H]3CC(=O)[C@H](O)[C@@]3(C)C[C@H]12`, the Potency entry is “inactive”.

Consider `CN(c1ccc(NC(=O)Nc2ccccc2)cc1)S(=O)(=O)c1cnn(-c2ccc(F)cc2)c1`, for which the Potency entry was “inactive”.

For `CC(C)(C)[C@H](NC(=O)c1ccc(N)c(Cl)c1)C(=O)N1CCC[C@H]1C(=O)N[C@H](C#N)CC(=O)O`, the Potency result was “inactive”.

For `COc1ccc([C@H]2Cc3cccc(O)c3C(=O)O2)cc1OC`, the Potency result was “inactive”.

On to `C=C1CC[C@@H]2[C@](C)(CO)[C@H](O)CC[C@@]2(C)[C@@H]1C/C=C1/C(=O)OCC1OC(=O)/C(=C/CO)C(O)C[C@@H]1C(=C)CC[C@@H]2[C@](C)(CO)[C@H](O)CC[C@]21C` (stereo not given in full), for which the Potency entry is “inactive”.

On to `CCC(C)/C=C(C)/C=C/C1=CC2=C(Cl)C(=O)C(C)(OC(C)=O)C(=O)C2(O)C(OC)O1` (stereo not given), for which the Potency is 28.2 µM (active).

Regarding `Cn1c(CO)c(-c2ccccc2)c2cc([N+](=O)[O-])ccc21`, the Potency entry was “inactive”.

For `C=C1C(=O)OC2C=C(C)CC/C=C(\CO)CC(O)C12` (stereo not given), the Potency entry is “inactive”.

On to `COC(=O)C[C@H]1C(C)(C)[C@H](OC(=O)c2ccccc2)C2CC3=C4CC(=O)O[C@@H](c5ccoc5)[C@]4(C)CCC3[C@@]1(C)C2=O` (stereo not given in full), for which the Potency result is “inactive”.

For the compound `c1cc(NC2CCNCC2)nc(-c2cnc3ccccn23)c1`, the Potency entry is “inactive”.

With `C=C1C(=O)O[C@@H]2C3=C(C)CCC[C@]3(C)CC[C@@]12O`, the Potency entry was “inactive”.

Consider `CC[C@@H]1C[C@]1(NC(=O)[C@@H]1C[C@@H]2CN1C(=O)[C@H](C(C)(C)C)NC(=O)OCC(C)(C)CCCCc1cccc3c1CN(C3)C(=O)O2)C(=O)NS(=O)(=O)C1CC1`, for which the Potency was 28.2 µM (active).

For `NC(=O)c1cccc2[nH]c(-c3ccc(C4CCCN4)cc3F)nc12` (stereo not given), the Potency entry was “inactive”.

As to `COc1cc(-c2nc(N[C@H](CO)Cc3ccccc3)ccc2C(=O)NCCOc2ccccc2)cc(OC)c1OC`, the Potency entry was “inactive”.
